From PubChem BioAssay
Several values for one entry are separate records, joined by “and”; a condition that tells them apart may be missing. Equal values may be shown once. A number with no mark means an inactive call. The rule behind the calls is not given here. Positions of bridges follow the written chain, without caps; N, C: chain ends. Non-standard residues stand in square brackets, D forms with d. Residues, ends and D or L forms follow the SMILES beside them. ξ: configuration not given here. *: point of attachment. ξDab(CH2SO3H) = NC(CCNCS(=O)(=O)O)C(=O)O; Heptanoyl(6-Me) = CC(C)CCCCC(=O)*; Dab = NCC[CH](N)C(=O)O

Experiments:
[1] = test system: Aerobactin synthetase IucA (Klebsiella pneumoniae hvKP1); test: IucA enzyme inhibition, primary screen, biochemical, Spectrum library (AID 1346200); settings: malachite green pyrophosphate, A620, at 8 µM, stronger effect = lower value;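 note: 100% = wells without compound and 0% = wells lacking enzyme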
[2] = test system: Aerobactin synthetase IucA (Klebsiella pneumoniae, hypervirulent); test: biochemical IucA inhibition screen of LOPAC library by absorbance (AID 1346212); settings: IucA enzyme assay, absorbance (OD) readout; stronger effect = lower value;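 tested at 8 µM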;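 note: 100% = no compound wells and 0% = no enzyme wells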

| SMILES | activity remaining [1] | remaining activity [2] |
| --- | --- | --- |
| COc1cc(OC)c2c(OC)c(-c3ccc4c(c3)OCO4)c(=O)oc2c1 | 95.4% |  |
| CC(=O)N[C@@H](CC(=O)O)C(=O)O | 110% |  |
| C[C@H](CCC(=O)O)[C@H]1CCC2C3C(CC[C@@]21C)[C@@]1(C)CC[C@@H](O)C[C@H]1C[C@H]3O (some centres undefined) | 101% |  |
| COc1ccc2cc3[n+](cc2c1OC)CCc1cc2c(cc1-3)OCO2 | 86.3% |  |
| OCc1c[nH]c2ccccc12 | 118% |  |
| COC(=O)CC1C(C)(C)C(OC(C)=O)[C@@H]2[C@@H](OC(C)=O)[C@]34O[C@@]2(O)[C@]1(C)C3CC[C@]1(C)C4=CC(=O)O[C@H]1c1ccoc1 (some centres undefined) | 124% |  |
| Oc1c(Cl)cc(Cl)c2cccnc12 | 113% |  |
| COc1cc(C)c2c(c1C=O)Oc1c(c(C)c(O)c3c1C(O)OC3=O)OC2=O (centres undefined) | 114% |  |
| Cc1cc(O)c(C)c(O)c1C(=O)O | 121% |  |
| O=C(O[C@@H]1Cc2c(O)cc(O)cc2O[C@@H]1c1cc(O)c(O)c(O)c1-c1c([C@H]2Oc3cc(O)cc(O)c3C[C@H]2OC(=O)c2cc(O)c(O)c(O)c2)cc(O)c(O)c1O)c1cc(O)c(O)c(O)c1 | 111% |  |
| COc1cc([C@@H]2c3cc4c(cc3C(O[C@@H]3O[C@@H]5CO[C@@H](c6cccs6)OC5[C@H](O)[C@H]3O)C3COC(=O)[C@@H]32)OCO4)cc(OC)c1O (some centres undefined) | 92.9% |  |
| O=C(O)CCC(=O)OC[C@@H](NC(=O)C(Cl)Cl)[C@H](O)c1ccc([N+](=O)[O-])cc1 | 110% |  |
| CC(=O)Oc1cc2c(c(C)c1OC(C)=O)CC=C1[C@@]2(C)CC[C@@]2(C)C3C[C@](C)(C(=O)O)CC[C@]3(C)CC[C@]12C (some centres undefined) | 95.9% |  |
| Cc1[nH]c(C)c(Cl)c(=O)c1Cl | 121% |  |
| O=c1c(O)cccc2cc(O)c(O)c(O)c12 | 107% |  |
| CC(C)[C@@H]1CC[C@@H](C)CC1=O | 120% |  |
| CC(=O)O[C@@H]1CC2C(C)(C)[C@@H](O)CC[C@]2(C)C2CC[C@@]3(C)[C@H](c4ccoc4)OC(=O)[C@H]4O[C@]43[C@@]21C (some centres undefined) | 124% |  |
| O=C(COc1ccc(Cl)cc1)N1CCN(Cc2ccc3c(c2)OCO3)CC1 | 107% |  |
| CC(C(=O)O)c1ccc2c(c1)[nH]c1ccc(Cl)cc12 (centres undefined) | 109% |  |
| CCCCCCCCCCC[C@@H](C[C@H]1OC(=O)[C@H]1CCCCCC)OC(=O)[C@@H](CC(C)C)NC=O | 112% |  |
| NC(=O)N1c2ccccc2CC(=O)c2ccccc21 | 123% |  |
| COc1cc([C@H]2Oc3cc([C@H]4Oc5cc(O)cc(O)c5C(=O)[C@@H]4O)ccc3O[C@@H]2CO)ccc1O | 122% |  |
| CC(=O)[C@H]1CCC2C3CCC4=CC(=O)CC[C@]4(C)C3CC[C@@]21C (some centres undefined) | 106% |  |
| COC(=O)C1[C@H]2C[C@H]3c4[nH]c5ccccc5c4CCN3C[C@@H]2CC[C@@H]1O (some centres undefined) | 112% |  |
| COc1ccc(C(Cl)=C(c2ccc(OC)cc2)c2ccc(OC)cc2)cc1 | 117% |  |
| COc1ccc(-c2coc3cc(O)cc(O)c3c2=O)cc1 | 98.7% |  |

| SMILES | activity remaining [1] | remaining activity [2] |
| --- | --- | --- |
| O=C1CC[C@]23/C=C/C(=O)NCCCCNCCCNC(=O)/C=C/c4ccc(c2c4)O[C@@H]3C1 | 117% |  |
| CC1(C)C=Cc2c(cc3occ(-c4ccc5c(c4)OCO5)c(=O)c3c2O)O1 | 118% |  |
| C#CCCCCCCCCCCCC(O)CC(O)COC(C)=O (centres undefined) | 109% |  |
| C[C@@H](N)CO | 106% |  |
| COc1ccc(OC)c(C(O)CNC(=O)CN)c1 (centres undefined) | 99.4% |  |
| O=C(/C=C/C=C/c1ccc2c(c1)OCO2)N1CCCCC1 | 104% |  |
| NC(N)=NCCCCN=C(N)N | 119% | 90.7% |
| COc1c(N2CCNC(C)C2)c(F)cc2c(=O)c(C(=O)O)cn(C3CC3)c12 (centres undefined) | 123% |  |
| C=C(C)C1Cc2c(ccc(C(=O)O)c2O)O1 (centres undefined) | 120% |  |
| CC1(C)NC(=O)N(c2ccc([N+](=O)[O-])c(C(F)(F)F)c2)C1=O | 124% | 98.2% |
| CC(=O)O[C@H]1[C@@H]2[C@@H](OC(=O)Cc3ccccc3)[C@@H](C)C[C@]2(OC(C)=O)C(=O)/C(C)=C/[C@H]2[C@H](CC[C@@]13CO3)C2(C)C | 103% |  |
| CC(=O)OC1CCC2(O)CC1(C)CCC1C2CC1(C)C (centres undefined) | 107% |  |
| CC[C@H](C)C(=O)O[C@H]1CCC=C2C=C[C@H](C)C(CCC3C[C@@H](O)CC(=O)O3)[C@H]21 (some centres undefined) | 102% |  |
| CC(=O)O[C@]1(C(C)=O)CCC2C3C[C@H](C)C4=CC(=O)CC[C@]4(C)C3CC[C@@]21C (some centres undefined) | 95.7% |  |
| C=CCCCCCCCCCCCC(O)CC(O)CO (centres undefined) (tested in a mixture with another compound) | 85.4% |  |
| CN1Cc2c(N)cccc2C(c2ccccc2)C1 (centres undefined) | 119% | 109% |
| O=C(CCc1ccc(O)cc1)c1c(O)cc(O)cc1O[C@@H]1O[C@H](CO)[C@@H](O)[C@H](O)[C@H]1O | 105% |  |
| COC(=O)C1=CO[C@@H](O[C@@H]2O[C@H](CO)[C@@H](O)[C@H](O)[C@H]2O)[C@@H]2[C@@H](C)CC(=O)[C@]12O | 109% |  |
| COc1ccc2oc3ccccc3c(=O)c2c1 | 106% |  |
| CC[C@@]1(O)C(=O)OCc2c1cc1n(c2=O)Cc2cc3c(CN(C)C)c(O)ccc3nc2-1 | 121% |  |
| O=c1[nH]cnc2[nH]ncc12 | 99.3% | 110% |
| C[N+]12CCC(CC1)C(OC(=O)C(O)(c1ccccc1)c1ccccc1)C2 (centres undefined) | 111% |  |
| CC(=O)[C@H]1CCC2C3C[C@H](C)C4=CC(=O)CC[C@]4(C)C3[C@@H](O)C[C@@]21C (some centres undefined) | 101% |  |
| C=C[C@H]1CN2CC[C@H]1C[C@@H]2[C@@H](O)c1ccnc2ccc(OC)cc12 | 98.9% | 115% |
| Cc1ccccc1N1C(=O)c2cc(S(N)(=O)=O)c(Cl)cc2NC1C (centres undefined) | 95.7% | 122% and 125% |
| Cc1ccc(O)cc1 | 102% |  |

| SMILES | activity remaining [1] | remaining activity [2] |
| --- | --- | --- |
| COc1ccc2c(c1)c(CC(=O)OCC(=O)O)c(C)n2C(=O)c1ccc(Cl)cc1 | 92.7% |  |
| OC/C=C/c1ccc(O)c(O)c1 | 81.7% |  |
| CC(=O)Nc1ccc(OC(=O)c2ccccc2O)cc1 | 101% |  |
| NC[C@H](O)c1ccc(O)c(O)c1 | 107% | 118% |
| COc1ccc(CN(CCN(C)C)c2ccccn2)cc1 | 118% | 112% |
| CCCCc1nc(Cl)c(CO)n1Cc1ccc(-c2ccccc2-c2nn[nH]n2)cc1 | 110% |  |
| COc1ccc(NS(=O)(=O)c2ccc(N)cc2)nn1 | 111% |  |
| Cc1cc(=O)c2c(O)c(C)c(O)cc2o1 | 108% |  |
| CCCCCCCCCCCCC[N+](C)(C)Cc1ccccc1 | 104% |  |
| COC(=O)[C@]1(C)CCC[C@]2(C)c3ccc(C(C)C)cc3C(=O)CC12 (some centres undefined) | 89.3% |  |
| Cc1cc(=O)[nH]c(=S)[nH]1 | 95.7% |  |
| CC(C)CCCC(C)C1CCC2C3=CC[C@H]4C[C@@H](O)CC[C@]4(C)C3CC[C@@]21C (some centres undefined) | 114% |  |
| CCC(C)C1NC(=O)C(CCNCS(=O)(=O)O)NC(=O)C(NC(=O)C(CCNCS(=O)(=O)O)NC(=O)C(NC(=O)C(CCNCS(=O)(=O)O)NC(=O)CCCCC(C)C)C(C)O)CCNC(=O)C(C(C)O)NC(=O)C(CCNCS(=O)(=O)O)NC(=O)C(CCNCS(=O)(=O)O)NC(=O)C(C(C)CC)NC1=O (centres undefined) ({Heptanoyl(6-Me)}-[ξDab(CH2SO3H)]T[ξDab(CH2SO3H)][Dab][ξDab(CH2SO3H)]II[ξDab(CH2SO3H)][ξDab(CH2SO3H)]T; lactam 4-C; configuration not given here) | 120% |  |
| Cc1cc(/C=C/c2ccc3cc(N(C)C)ccc3[n+]2C)c(C)n1-c1ccccc1 | 72.1% |  |
| COc1ccc(-c2coc3cc(O)ccc3c2=O)c(OC)c1 | 111% |  |
| CN(C)CCCO[C@H]1[C@@H](C(O)CO)OC2OC(C)(C)O[C@@H]21 (some centres undefined) | 95% |  |
| CC(C)C(C)/C=C/C(C)C1CCC2C3=CC=C4CC(O)CCC4(C)C3CCC21C (centres undefined) | 111% |  |
| CCCc1nn(C)c2c(=O)[nH]c(-c3cc(S(=O)(=O)N4CCN(C)CC4)ccc3OCC)nc12 | 97% |  |
| CCCCNc1cc(C(=O)O)cc(S(N)(=O)=O)c1Oc1ccccc1 | 115% | 109% |
| CO[C@H]1CC(O[C@@H]2/C(C)=C/C[C@@H]3C[C@@H](C[C@]4(CC[C@H](C)[C@@H](C5CCCCC5)O4)O3)OC(=O)[C@@H]3C=C(C)/C(=N/O)[C@H]4OC/C(=C\C=C\[C@@H]2C)[C@]43O)O[C@@H](C)C1O (some centres undefined) | 119% |  |
| O=C1OC(=O)C2C3CCC(O3)C12 (centres undefined) | 117% | 106% |
| N=C(N)c1ccc(OCCCCCOc2ccc(C(=N)N)cc2)cc1 | 98.2% | 122% |
| CN(C)CCOC(C)(c1ccccc1)c1ccccn1 (centres undefined) | 104% | 101% |
| Nc1nc2c(ncn2COCCO)c(=O)[nH]1 | 118% | 120% |
